Laboratory results as given in PubChem BioAssay AID1159606 (Sanford-Burnham Center for Chemical Genomics, 2016).
Among all 360,000 compounds or so, about 7,300 (2%) were called active. No stated cut-off is given here; in the data, active means inhibition above about 50%; inactive means the rest. Many of the other results were omitted from the sample, so actives are more common in it than they were.

test: blockers of TWEAK-induced Fn14 reporter activity – luciferase reporter cells, uHTS, primary screen (AID 1159606); details: TWEAK-stimulated Fn14 reporter cells, luciferase luminescence, 8 h; at 10 µM; active compounds read high

Question: Which inhibition does the source give for `CCOC(=O)c1c(-c2ccccc2)csc1NC(=S)NC(=O)c1ccccc1` here?
Answer: Its inhibition is 57.9% (active).

Question: Which inhibition does the source give for `CSc1nc(-c2ccco2)nn1C(=O)c1ccccc1Cl` here?
Answer: The inhibition was 51% (active).

Question: Which inhibition does the source give for `COCCCNC(=O)Cc1ccc(-n2c(C)nc3cccnc32)cc1` here?
Answer: Its inhibition is 84.3% (active).

Question: Which inhibition does the source give for `CC(=O)c1ccc(S(=O)(=O)N2CCN(C(=O)/C=C/c3ccc4ccccc4n3)CC2)cc1` here?
Answer: Its inhibition is 6.75% (inactive).

Question: With `CO/N=C(\N)c1ccc([N+](=O)[O-])cc1` as the compound, how does the inhibition read?
Answer: Its inhibition is 0.74% (inactive).

Question: With `CCOc1ccc(S(=O)(=O)N2CCN=C2Cc2ccccc2)cc1C` as the compound, how does the inhibition read?
Answer: The inhibition was -1.14% (inactive).

Question: For `CCCCNC(=O)CSc1nc2ccc(NC(=O)CSc3nnc(N)s3)cc2s1`, which inhibition is on record?
Answer: The inhibition was 23.8% (inactive).

Question: Which inhibition does the source give for `CCOC(=O)c1sc(NC(=O)c2sc(C)nc2C)nc1C` here?
Answer: Its inhibition is -39.5% (inactive).

Question: Which inhibition does the source give for `COc1cccc2sc(Nc3nc(C)c(C(C)=O)s3)nc12` here?
Answer: Its inhibition is 94.3% (active).

Question: For `CC(=O)Nc1cccc(-c2cc(NC(C)=O)c3ncc(-c4ccccc4)n3c2)c1`, which inhibition is on record?
Answer: The inhibition was 89.2% (active).

Question: Which inhibition does the source give for `CC(=O)N1CCC(C(=O)Nc2nc(-c3ccccc3)ns2)CC1` here?
Answer: The inhibition was 14.9% (inactive).

Question: Which inhibition does the source give for `COc1ccc(C(=O)Nc2cc(S(=O)(=O)N3CCCC3)ccc2Cl)cc1` here?
Answer: Its inhibition is -16% (inactive).

Question: Which inhibition does the source give for `COc1ccc(-c2nc3ccc(Br)cn3c2Cc2ccc(C)cc2)cc1OC` here?
Answer: Its inhibition is -20.3% (inactive).

Question: Which inhibition does the source give for `O=C1NC[C@H](CCCCN2C[C@H](Cc3ccc(O)cc3)N(CC3CCCCC3)C(=O)C2=O)N(CCc2ccccc2)C1=O` here?
Answer: Its inhibition is 2.86% (inactive).

Question: With `Cc1ccc(OCCCC(=O)Nc2ccc3c(c2)OCCO3)cc1` as the compound, how does the inhibition read?
Answer: Its inhibition is 63.9% (active).

Question: With `O=c1[nH]c(/C=C/c2cccc(Br)c2)nc2ccccc12` as the compound, how does the inhibition read?
Answer: The inhibition was -14.4% (inactive).

Question: For `O=C(O)CC(Cn1cnnn1)c1ccccc1` (stereo not given), which inhibition is on record?
Answer: Its inhibition is 0.41% (inactive).

Question: For `CCC(NC(=O)c1ccccc1NC(=O)c1ccccc1)C(=O)NNC(=O)CSc1nc2ccccc2o1` (stereo not given), which inhibition is on record?
Answer: Its inhibition is -0.91% (inactive).

Question: With `CC(C)(C)c1cc(NC(=O)NN2CCOCC2)nn1-c1c(Cl)cc(Cl)cc1Cl` as the compound, how does the inhibition read?
Answer: Its inhibition is 4.79% (inactive).

Question: With `CCOC(=O)c1c(-c2ccc(C)cc2)csc1/N=C(\C)C1=C(O)c2ccccc2C1=O` as the compound, how does the inhibition read?
Answer: Its inhibition is 66.2% (active).

Question: Which inhibition does the source give for `COC(=O)[C@]12CCCCC=C1N(Cc1ccc(Cl)cc1Cl)C(=O)[C@H](CC(=O)NCc1cccc3ccccc13)C2` here?
Answer: Its inhibition is 5.94% (inactive).

Question: With `CS(=O)(=O)N(Cc1ccccc1)c1ccc(C(=O)NN=C2CCCCCC2)cc1` as the compound, how does the inhibition read?
Answer: Its inhibition is -6.55% (inactive).

Question: Which inhibition does the source give for `CCCNS(=O)(=O)c1ccc(CCC(=O)NCc2cccnc2)cc1` here?
Answer: Its inhibition is 6.9% (inactive).

Question: For `CCOC(=O)c1c(C2CC2)csc1NC(=O)CSCc1c(C)noc1C`, which inhibition is on record?
Answer: Its inhibition is -9.7% (inactive).

Question: For `CCCOc1ccc(C(=O)C(CCC(CNCC)C(=O)c2ccc(OCCC)cc2)CNCC)cc1` (stereo not given), which inhibition is on record?
Answer: Its inhibition is 103% (active).

Question: With `CC1(C)Oc2ccc3ccc(=O)oc3c2/C(=C/NCCO)C1=O` as the compound, how does the inhibition read?
Answer: The inhibition was 4.08% (inactive).

Question: For `CC(C)CN(C(=O)c1cccc(S(=O)(=O)N2CCCCC2)c1)C1CCS(=O)(=O)C1` (stereo not given), which inhibition is on record?
Answer: The inhibition was -4.27% (inactive).

Question: For `Cc1nc(SC(C)C)[nH]c(=O)c1Cc1ccccc1`, which inhibition is on record?
Answer: Its inhibition is 3.45% (inactive).

Question: With `COc1ccccc1OCCCC(=O)Nc1ccc2c(c1)OCCO2` as the compound, how does the inhibition read?
Answer: The inhibition was -33.3% (inactive).

Question: With `COc1cccc2c(O)cc(=O)n(C)c12` as the compound, how does the inhibition read?
Answer: The inhibition was 15.4% (inactive).

Question: With `CCN(CC)CCN(C)C(c1ccnc2ccccc12)c1nnnn1-c1ccc2c(c1)OCCO2` (stereo not given) as the compound, how does the inhibition read?
Answer: Its inhibition is 29.9% (inactive).

Question: For `O=C1c2ccccc2C2=Nc3ccccc3SC(c3ccccc3F)C12` (stereo not given), which inhibition is on record?
Answer: Its inhibition is 59.2% (active).

Question: For `CN1CCN(S(=O)(=O)c2cccc(C(=O)Nc3cccc(S(N)(=O)=O)c3)c2)CC1`, which inhibition is on record?
Answer: The inhibition was 14.8% (inactive).

Question: Which inhibition does the source give for `O=C(CN1CCOC1=O)N1CCCC(Nc2ccc(F)c(F)c2)C1` (stereo not given) here?
Answer: The inhibition was -4.67% (inactive).

Question: Which inhibition does the source give for `OC[C@@H]1CN(Cc2ccncc2)C[C@H](n2cnc3c(N4CCN(c5ccccc5)CC4)ncnc32)O1` here?
Answer: Its inhibition is 29.9% (inactive).

Question: Which inhibition does the source give for `COc1ccc(S(=O)(=O)N2C[C@H]3CON(C)[C@H]3C[C@H]2c2cccc(Br)c2)cc1` here?
Answer: Its inhibition is -6.92% (inactive).

Question: Which inhibition does the source give for `O=C(OCc1nnc(-c2ccccc2)o1)c1cc(=O)[nH]c2ccccc12` here?
Answer: Its inhibition is -0.55% (inactive).

Question: Which inhibition does the source give for `CC(Nc1nc(N2CCCC2)nc2ccccc12)c1ccccc1` (stereo not given) here?
Answer: Its inhibition is -2.01% (inactive).

Question: For `CC(=O)C1=C(C)NC(C)=C(C(C)=O)C1c1cn(-c2ccccc2)nc1-c1cccs1`, which inhibition is on record?
Answer: The inhibition was -6.98% (inactive).

Question: For `Cc1cc(C)n2nc(C(=O)Nc3cccc(S(=O)(=O)N4CCOCC4)c3)nc2n1`, which inhibition is on record?
Answer: Its inhibition is -5.76% (inactive).

Question: For `CNC(=O)C1CN(C(=O)c2cccc(S(=O)(=O)N3CCc4ccccc43)c2)c2ccccc2O1` (stereo not given), which inhibition is on record?
Answer: Its inhibition is 11.3% (inactive).

Question: With `O=C(CCS(=O)(=O)c1ccccc1)Nc1nc2c(s1)CCCC2` as the compound, how does the inhibition read?
Answer: The inhibition was 22% (inactive).

Question: With `O=C(CSC(=S)N1CCOCC1)c1ccccc1` as the compound, how does the inhibition read?
Answer: Its inhibition is 71.9% (active).

Question: For `Cc1ccc(Cc2c(-c3ccc(Cl)cc3)nc3c4ccccc4ccn23)cc1`, which inhibition is on record?
Answer: The inhibition was 22% (inactive).

Question: For `CCOC(=O)C1CCCN(C(=O)C2CCN(S(=O)(=O)c3ccc(Cl)c(C(F)(F)F)c3)CC2)C1` (stereo not given), which inhibition is on record?
Answer: Its inhibition is -2.02% (inactive).

Question: Which inhibition does the source give for `CCOc1ccc(CN2CCNC(=O)C2CC(=O)NCCCC2CCCC2)cc1` (stereo not given) here?
Answer: Its inhibition is 7.15% (inactive).

Question: Which inhibition does the source give for `C[C@H](CO)N1C[C@H](C)[C@@H](CN(C)Cc2ccc3c(c2)OCO3)OCc2cnnn2CCCC1=O` here?
Answer: The inhibition was -16.3% (inactive).

Question: For `CCCSc1nc2c(c(=O)n(C)c(=O)n2C)n1Cc1ccc(C)cc1`, which inhibition is on record?
Answer: Its inhibition is 68.3% (active).

Question: With `O=C(O)c1ccccc1CSc1nc2ccccc2s1` as the compound, how does the inhibition read?
Answer: The inhibition was 53.1% (active).

Question: For `O=C(CN1C(=O)/C(=C/c2ccccc2F)Sc2ccccc21)NCc1cccnc1`, which inhibition is on record?
Answer: The inhibition was 52.7% (active).

Question: For `CCN(CC)C(=O)CCC(=O)Nc1ccc(C(=O)OC)cc1`, which inhibition is on record?
Answer: The inhibition was 0.79% (inactive).

Question: Which inhibition does the source give for `COc1ccc(CN2C(=O)C(CC(=O)NC3CCCCC3)CC(C(=O)N3CCOCC3)=C2C)cc1` (stereo not given) here?
Answer: The inhibition was -7.48% (inactive).

Question: Which inhibition does the source give for `COc1ccc(CCN2CC(C(=O)NCCN3CCNC3=O)CCC2=O)cc1` (stereo not given) here?
Answer: The inhibition was -4.1% (inactive).

Question: With `Cc1ccc(C(=O)CN2C(=O)NC3(CCc4ccccc43)C2=O)c(C)c1` (stereo not given) as the compound, how does the inhibition read?
Answer: Its inhibition is -25.2% (inactive).

Question: With `COc1ccc(N(CC(=O)Nc2cc(OC)ccc2OC)S(=O)(=O)c2c(C)noc2C)cc1` as the compound, how does the inhibition read?
Answer: The inhibition was -0.61% (inactive).

Question: With `CC1COc2ccccc2N1C(=O)c1ccc(F)cc1` (stereo not given) as the compound, how does the inhibition read?
Answer: Its inhibition is 0.29% (inactive).

Question: Which inhibition does the source give for `Clc1ccc(-c2cc(-c3ccccn3)on2)c(Cl)c1` here?
Answer: Its inhibition is 83.2% (active).

Question: Which inhibition does the source give for `CCN(C(=O)Nc1cccc2ccccc12)c1ccccc1` here?
Answer: The inhibition was 11.9% (inactive).

Question: For `COc1ccc(Nc2ncc(F)c(N3CCOCC3)n2)cc1`, which inhibition is on record?
Answer: The inhibition was 60.1% (active).

Question: Which inhibition does the source give for `CCOC(=O)Cc1csc(NC(=O)CN(C)S(=O)(=O)c2ccc3c(c2)CCC(=O)N3)n1` here?
Answer: Its inhibition is 1.66% (inactive).
